# Where “and” joins values, the source holds several entries; their conditions need not be identical. Equal values may be shown once. Records with an inconclusive call do not appear. Entries that show only a call come without a potency. Calls of active or inactive are those of the source. Unless noted, calls follow the shape of the dose curve; as a rule, active = well fitted curve in the direction sought with a large enough effect; inconclusive = small, poorly fitted or top-dose-only effect, or another doubt; inactive = no such curve, though single readings can be large; an effect the other way counts as inactive or inconclusive.
# What was measured:
# [1] = qHTS for differential inhibitors of proliferation of Plasmodium falciparum line 7G8 (AID 1815);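 also: parasite growth measured after three days of incubation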
# [2] = qHTS for differential inhibitors of proliferation of Plasmodium falciparum line 3D7 (AID 1876);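 also: parasite growth measured after three days of culture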
# [3] = biological target: ATP-dependent DNA helicase Q1 (Homo sapiens) (UniProt P46063); assay: qHTS Validation Assay for Inhibitors of RecQ-Like Dna Helicase 1 (RECQ1) (AID 2353); also: potency is read from the fitted curve at half-maximal effect
# Sequence of ATP-dependent DNA helicase Q1 (Homo sapiens) (P46063 whole entry, looked up): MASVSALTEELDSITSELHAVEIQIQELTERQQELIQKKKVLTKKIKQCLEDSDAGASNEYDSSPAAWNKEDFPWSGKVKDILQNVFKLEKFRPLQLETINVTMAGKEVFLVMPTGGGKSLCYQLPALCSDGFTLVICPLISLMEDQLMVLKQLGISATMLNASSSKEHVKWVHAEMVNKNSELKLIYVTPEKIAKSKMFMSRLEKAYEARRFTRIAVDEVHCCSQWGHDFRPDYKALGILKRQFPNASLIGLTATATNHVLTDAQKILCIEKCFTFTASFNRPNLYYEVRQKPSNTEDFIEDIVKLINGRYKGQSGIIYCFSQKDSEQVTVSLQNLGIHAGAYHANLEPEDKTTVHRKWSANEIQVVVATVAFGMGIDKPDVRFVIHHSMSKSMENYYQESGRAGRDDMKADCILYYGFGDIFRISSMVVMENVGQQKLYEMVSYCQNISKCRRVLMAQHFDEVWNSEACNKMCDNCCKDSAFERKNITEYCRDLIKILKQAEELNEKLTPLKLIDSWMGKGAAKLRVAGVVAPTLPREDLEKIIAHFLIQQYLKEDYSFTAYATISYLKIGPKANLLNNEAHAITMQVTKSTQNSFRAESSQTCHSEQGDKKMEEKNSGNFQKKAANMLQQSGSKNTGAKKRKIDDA
# Method in brief: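 50 nM RECQ1T1 preincubated 15 min with compound in Tris pH 8.0 buffer with MgCl2, DTT, Tween-20 and 2.5 ug/ml poly(dI-dC); started with 200 nM TAMRA/BHQ-2 forked duplex and 2 mM ATP. Unwinding read as fluorescence (525/598 nm), two reads 2 h apart.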
# [4] = biological target: RecQ-like DNA helicase BLM (Homo sapiens) (UniProt P54132); assay: qHTS Validation Assay for Inhibitors of Bloom's syndrome helicase (BLM) (AID 2364); also: potency is read from the fitted curve at half-maximal effect
# Sequence of RecQ-like DNA helicase BLM (Homo sapiens) (P54132 whole entry, looked up): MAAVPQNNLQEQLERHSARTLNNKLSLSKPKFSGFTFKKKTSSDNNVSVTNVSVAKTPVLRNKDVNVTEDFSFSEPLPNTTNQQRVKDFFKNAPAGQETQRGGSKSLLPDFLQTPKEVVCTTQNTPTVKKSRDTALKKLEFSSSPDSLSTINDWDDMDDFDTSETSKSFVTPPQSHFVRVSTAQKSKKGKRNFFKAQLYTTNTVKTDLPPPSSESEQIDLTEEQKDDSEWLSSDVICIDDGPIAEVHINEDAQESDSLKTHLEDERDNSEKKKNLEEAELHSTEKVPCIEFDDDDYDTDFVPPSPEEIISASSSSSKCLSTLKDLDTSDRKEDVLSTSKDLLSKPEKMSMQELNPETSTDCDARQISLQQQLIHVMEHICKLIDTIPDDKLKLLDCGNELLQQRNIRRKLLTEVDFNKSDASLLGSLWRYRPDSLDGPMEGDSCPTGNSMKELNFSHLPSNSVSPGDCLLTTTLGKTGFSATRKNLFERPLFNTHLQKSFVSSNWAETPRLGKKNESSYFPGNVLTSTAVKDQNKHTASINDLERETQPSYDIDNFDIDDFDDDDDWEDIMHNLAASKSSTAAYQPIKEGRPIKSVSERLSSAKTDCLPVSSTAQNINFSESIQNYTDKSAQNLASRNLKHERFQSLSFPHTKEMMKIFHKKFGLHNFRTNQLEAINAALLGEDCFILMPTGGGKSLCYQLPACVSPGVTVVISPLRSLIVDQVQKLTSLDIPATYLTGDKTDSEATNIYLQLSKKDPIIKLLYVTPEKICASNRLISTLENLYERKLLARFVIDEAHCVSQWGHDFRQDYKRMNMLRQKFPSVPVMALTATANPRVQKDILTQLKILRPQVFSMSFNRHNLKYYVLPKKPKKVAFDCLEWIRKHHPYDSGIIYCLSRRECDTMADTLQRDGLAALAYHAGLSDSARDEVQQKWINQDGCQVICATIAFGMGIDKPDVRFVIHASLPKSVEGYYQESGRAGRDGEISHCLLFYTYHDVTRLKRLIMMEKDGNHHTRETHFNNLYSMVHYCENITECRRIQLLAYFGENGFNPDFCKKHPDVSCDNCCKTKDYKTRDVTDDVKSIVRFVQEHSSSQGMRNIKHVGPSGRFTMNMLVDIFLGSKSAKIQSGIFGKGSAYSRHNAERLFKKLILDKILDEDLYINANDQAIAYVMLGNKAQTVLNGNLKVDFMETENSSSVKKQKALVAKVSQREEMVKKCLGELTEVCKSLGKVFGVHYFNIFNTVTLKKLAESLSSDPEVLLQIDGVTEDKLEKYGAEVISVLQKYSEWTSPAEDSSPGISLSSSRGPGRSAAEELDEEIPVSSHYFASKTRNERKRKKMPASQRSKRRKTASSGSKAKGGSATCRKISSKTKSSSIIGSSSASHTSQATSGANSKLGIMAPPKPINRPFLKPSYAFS
# Method in brief: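 BLM 50 nM in 25 mM Tris-HCl pH 8.0, 5 mM NaCl, 2 mM MgCl2, 1 mM DTT, 0.01% Tween-20, 2.5 ug/ml poly(dI-dC); 15 min cpd preinc, RT. Start: 200 nM forked DNA + 2 mM ATP (final). TAMRA read, 2 reads 2 h apart.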
# [5] = Cytometric Cell-Based qHTS for Inhibitors of the mTORC1 Signaling Pathway in MEF (Tsc2-/-, p53-/-) Cells (AID 2660);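 also: percent of cells above a phospho-rpS6 to PI ratio cutoff in each well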
# Method in brief: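 Cells are plated, treated with compound for 24 hrs at 37 degree Celsius, then fixed, blocked and immunostained for phospho-rpS6 Ser235/236. Propidium iodide counterstain follows. Per-well % positive cells is derived from the PI-normalized phospho-S6 signal.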
# [6] = High Content Imaging Cell-Based qHTS for Inhibitors of the mTORC1 Signaling Pathway in MEF (Tsc2-/-, p53-/-) Cells (AID 2666); details: at 38.3 µM (top of the series);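 also: percent of cells scored positive for phospho-rpS6 Ser235/236 immunostaining by imaging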
# Method in brief: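 Read-out: % positive cells per well, with thresholds from highest- and lowest-signal wells, based on phospho-rpS6 (Ser235/236) intensity normalized to Hoechst nuclear stain. Cells: Tsc2-/-, p53-/- MEFs carrying empty vector; compound 24 hrs, 37 degree Celsius.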
# [7] = High Content Imaging Cell-Based qHTS for Inhibitors of the mTORC1 Signaling Pathway in MEF Cells (AID 2667);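 also: Tsc2-/- p53-/- MEFs stably re-expressing wild-type Tsc2 exposed 24 h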
# Method in brief: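 MEF (Tsc2-/-, p53-/-, WT Tsc2 re-expressed); cpd 24 h, 37 °C; PFA fix; Alexa-488 anti-p-rpS6 Ser235/236, PI, Hoechst; IN Cell imaging; Hoechst/Alexa-488 intensity ratio; % active cells, thresholds set from rapamycin and DMSO wells.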
# [8] = Cytometry Cell-Based qHTS for Inhibitors of the mTORC1 Signaling Pathway in MEF cells (AID 2668);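 also: Tsc2-/- p53-/- mouse embryonic fibroblasts stably re-expressing wild-type Tsc2; percent cells positive for phospho-rpS6 Ser235/236 relative to propidium iodide stain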
# Method in brief: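 In MEFs grown in DMEM + 10% FBS, a 24 hrs compound exposure preceded imaging of phospho-rpS6 Ser235/236 by laser-scanning cytometry.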
# [9] = Validation screen for small molecules that induce DNA re-replication in MCF 10A normal breast cells (AID 463097); also: nearly all actives have a fitted effect of over 60% in size
# Method in brief: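 Following 48 hr compound incubation (37 C, 5% CO2), MCF 10A cells receive Hoechst for 40 min at 37 C. Nuclei are then scanned (excitation 405 nm, emission 500-530 nm) for total fluorescence intensity.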
# [10] = biological target: DNA polymerase III PolC-type (Bacillus subtilis (strain 168)) (UniProt P13267); assay: qHTS Validation Assay for the Inhibitors of DNA Replication in Gram-Positive Bacteria (AID 485295); also: potency is read from the fitted curve at half-maximal effect
# Method in brief: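 Inhibition of DNA synthesis by the reconstituted PolC holoenzyme, monitored through PicoGreen staining of dsDNA formed from ssM13Gori, dNTPs and NTPs, with compound preincubation and room-temperature reaction.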
# [11] = biological target: Tumor susceptibility gene 101 protein (Homo sapiens) (UniProt Q99816); assay: qHTS Validation Assay for Iinhibitors of HIV-1 Budding by Blocking the Interaction of PTAP/TSG101 (AID 485342; calls by dose curve)
# Sequence of Tumor susceptibility gene 101 protein (Homo sapiens) (Q99816 whole entry, looked up, the tested form may be a part): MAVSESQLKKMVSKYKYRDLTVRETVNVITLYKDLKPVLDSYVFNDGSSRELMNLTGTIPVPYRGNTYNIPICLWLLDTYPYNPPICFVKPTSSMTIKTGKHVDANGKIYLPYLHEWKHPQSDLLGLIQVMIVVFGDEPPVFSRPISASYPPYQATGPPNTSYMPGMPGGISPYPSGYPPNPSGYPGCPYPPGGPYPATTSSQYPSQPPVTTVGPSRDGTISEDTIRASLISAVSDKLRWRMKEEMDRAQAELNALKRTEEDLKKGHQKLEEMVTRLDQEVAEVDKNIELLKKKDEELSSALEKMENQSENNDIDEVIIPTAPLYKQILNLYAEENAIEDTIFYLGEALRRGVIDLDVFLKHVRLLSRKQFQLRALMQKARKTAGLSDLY
# Method in brief: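 Compound wells held the Tsg101 binding domain (10 uM) and a FITC-conjugated PTAP peptide (50 nM) in buffer at pH 7.5 containing 0.15 M NaCl and 0.01% Tween 20; polarization was recorded after 20 min, r.t.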
# [12] = biological target: ATP-dependent 6-phosphofructokinase (Trypanosoma brucei brucei) (UniProt O15648); assay: qHTS Validation Assay to Find Inhibitors of T. brucei phosphofructokinase (AID 485368); also: potency is read from the fitted curve at half-maximal effect
# Method in brief: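 Enzyme reaction in triethanolamine buffer pH 8.0 with 5 mM MgCl2, 0.01% Tween20 and 0.1% BSA; PFK 1.25 nM, F6P 0.5 mM, ATP 0.1 mM, 45 min RT. ADP quantified by ADP-Glo.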
# [13] = biological target: Thioredoxin reductase 1, cytoplasmic (Rattus norvegicus) (UniProt O89049); assay: qHTS Assay for Substrates of Mammalian Selenoprotein Thioredoxin Reductase 1 (TrxR1) (AID 488772);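 also: NADPH fluorescence in the first read after selenite addition and not the 8 min delta; a drop in NADPH fluorescence below the no-compound background marks a TrxR1 substrate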
# Method in brief: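 Quantitative HTS in Tris-HCl buffer at pH 7.5 with EDTA and Tween-20, using rat TrxR1, 400 uM NADPH and 400 uM selenite (final). A fall in initial NADPH fluorescence relative to background marked substrate behaviour.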
# [14] = biological target: Flap endonuclease 1 (Homo sapiens) (UniProt P39748); assay: qHTS Validation Assay for the Inhibitors of Human Flap endonuclease 1 (FEN1) (AID 488816); also: potency is read from the fitted curve at half-maximal effect
# Method in brief: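 FEN1, dispensed as a 10 nM reagent, was preincubated with pin-transferred compounds for 15 min at room temperature before substrate was added (50 nM final). Plates were read at 0 and 15 min, and a four-parameter Hill equation was fitted to the concentration-response data.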
# [15] = biological target: M-phase phosphoprotein 8 (Homo sapiens) (UniProt Q99549); assay: qHTS Validation Assay for Inhibitors for MPP8 Chromodomain Interactions with Methylated Histone Tails (AID 488949); also: potency is read from the fitted curve at half-maximal effect; nearly all actives have a fitted effect of over 55% in size
# Sequence of M-phase phosphoprotein 8 (Homo sapiens) (Q99549 whole entry, looked up): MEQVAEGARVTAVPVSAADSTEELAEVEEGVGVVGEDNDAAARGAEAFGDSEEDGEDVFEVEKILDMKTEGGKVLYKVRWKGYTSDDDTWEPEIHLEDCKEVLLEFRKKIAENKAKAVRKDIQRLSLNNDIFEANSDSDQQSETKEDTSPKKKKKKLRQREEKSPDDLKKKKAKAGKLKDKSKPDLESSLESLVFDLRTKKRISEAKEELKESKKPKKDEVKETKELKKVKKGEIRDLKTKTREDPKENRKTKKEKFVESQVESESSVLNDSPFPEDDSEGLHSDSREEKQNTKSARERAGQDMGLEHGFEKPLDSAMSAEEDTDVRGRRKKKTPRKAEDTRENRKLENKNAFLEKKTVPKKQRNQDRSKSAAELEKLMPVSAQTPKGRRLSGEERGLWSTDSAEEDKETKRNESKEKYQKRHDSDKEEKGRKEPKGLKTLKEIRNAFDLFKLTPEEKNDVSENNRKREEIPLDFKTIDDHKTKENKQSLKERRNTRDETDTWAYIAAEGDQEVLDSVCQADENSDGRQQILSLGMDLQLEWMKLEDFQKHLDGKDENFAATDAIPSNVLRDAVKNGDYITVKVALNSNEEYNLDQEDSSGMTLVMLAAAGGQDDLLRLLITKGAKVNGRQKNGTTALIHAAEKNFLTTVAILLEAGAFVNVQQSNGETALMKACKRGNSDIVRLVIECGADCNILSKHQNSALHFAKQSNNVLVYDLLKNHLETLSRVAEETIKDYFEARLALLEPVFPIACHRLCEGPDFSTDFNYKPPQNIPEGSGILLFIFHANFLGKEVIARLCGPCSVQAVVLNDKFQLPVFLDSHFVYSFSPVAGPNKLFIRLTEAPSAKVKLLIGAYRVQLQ
# Method in brief: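 Chemiluminescent proximity assay: histidine-tag capture via nickel acceptor beads, biotin peptide via streptavidin donor beads. Protein and peptide each at 50 nM, pH 7.4, with 30 min incubations at room temperature for complex formation, compound exposure and bead binding.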
# [16] = biological target: Chromobox protein homolog 1 (Homo sapiens) (UniProt P83916); assay: qHTS Validation Assay for Inhibitors of HP1-beta Chromodomain Interactions with Methylated Histone Tails (AID 488953); also: potency is read from the fitted curve at half-maximal effect; nearly all actives have a fitted effect of over 50% in size
# Sequence of Chromobox protein homolog 1 (Homo sapiens) (P83916 whole entry, looked up): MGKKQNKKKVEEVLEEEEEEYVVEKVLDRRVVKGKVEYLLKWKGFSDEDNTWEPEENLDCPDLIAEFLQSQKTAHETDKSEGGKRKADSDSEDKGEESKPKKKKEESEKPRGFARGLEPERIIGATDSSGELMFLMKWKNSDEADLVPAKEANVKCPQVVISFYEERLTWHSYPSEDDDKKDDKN
# Method in brief: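 HP1-beta (50 nM) was preincubated 30 min at room temperature with biotinylated H3(1-18)K9me3 peptide (50 nM) in PBS pH 7.4, 0.01% Tween-20, then with compounds 30 min. AlphaScreen signal was read after streptavidin donor/nickel chelate acceptor beads (10 ug/mL final).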
# [17] = biological target: Methanococcus maripaludis chaperonin (MmCpn) (UniProt Q6LX38); assay: High-Throughput Screening for Modulators of Cytosolic Chaperonin Activity: MmCpn Primary Screen (AID 488978)
# Method in brief: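 HTRF readout (320 nm excitation, 590/665 nm emission) of ADP generated by 50 nM MmCpn hydrolysing 30 uM ATP during 10 min at 37C; compound preincubated 5 min RT.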
# [18] = biological target: Transient receptor potential cation channel subfamily V member 1 (Homo sapiens) (UniProt Q8NER1); assay: HTS Assay for Compounds that Act as Enhancers of the Vanilloid Receptor 1 (AID 488979)
# Method in brief: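 TRPV1-expressing cells loaded with Fluo-8 calcium dye; compounds added and calcium influx read kinetically for 3 min (agonist phase), then capsaicin at EC20 added and read 2 min more for enhancement. Fluorescence ex 480/em 520 nm.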
# [19] = biological target: Thyrotropin receptor (Homo sapiens) (UniProt P16473); assay: qHTS Assay for Antagonists of the Thyroid Stimulating Hormone Receptor (AID 488980)
# Sequence of Thyrotropin receptor (Homo sapiens) (P16473 whole entry, looked up): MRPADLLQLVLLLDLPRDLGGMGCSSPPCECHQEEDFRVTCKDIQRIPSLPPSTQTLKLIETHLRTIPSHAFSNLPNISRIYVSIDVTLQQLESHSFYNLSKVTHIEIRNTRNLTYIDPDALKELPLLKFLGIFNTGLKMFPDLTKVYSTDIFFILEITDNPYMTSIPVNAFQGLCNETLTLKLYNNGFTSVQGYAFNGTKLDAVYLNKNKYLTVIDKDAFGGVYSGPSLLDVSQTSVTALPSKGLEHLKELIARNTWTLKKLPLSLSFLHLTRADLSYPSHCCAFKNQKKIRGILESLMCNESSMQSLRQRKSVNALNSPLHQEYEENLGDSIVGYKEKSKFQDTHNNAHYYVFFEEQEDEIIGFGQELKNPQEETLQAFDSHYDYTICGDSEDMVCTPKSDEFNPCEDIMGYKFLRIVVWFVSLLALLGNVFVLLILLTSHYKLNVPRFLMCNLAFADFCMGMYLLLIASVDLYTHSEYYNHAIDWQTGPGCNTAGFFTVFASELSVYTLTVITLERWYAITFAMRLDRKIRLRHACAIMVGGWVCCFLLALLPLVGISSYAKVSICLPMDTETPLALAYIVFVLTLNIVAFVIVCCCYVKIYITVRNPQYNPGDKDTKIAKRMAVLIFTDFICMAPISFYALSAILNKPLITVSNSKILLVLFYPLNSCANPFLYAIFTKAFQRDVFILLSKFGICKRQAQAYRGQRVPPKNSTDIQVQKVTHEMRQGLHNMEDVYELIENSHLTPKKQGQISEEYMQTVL
# Method in brief: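 Inhibition of TSH-stimulated cAMP accumulation was quantified by homogeneous time-resolved FRET in TSHR-transfected HEK293 cells. Agonist: TSH, 4 nM final (EC80).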
# [20] = biological target: D(1A) dopamine receptor (Homo sapiens) (UniProt P21728); assay: HTS Assay for Allosteric Agonists of the Human D1 Dopamine Receptor: Primary Screen for Agonists (AID 488981)
# Sequence of D(1A) dopamine receptor (Homo sapiens) (P21728 whole entry, looked up): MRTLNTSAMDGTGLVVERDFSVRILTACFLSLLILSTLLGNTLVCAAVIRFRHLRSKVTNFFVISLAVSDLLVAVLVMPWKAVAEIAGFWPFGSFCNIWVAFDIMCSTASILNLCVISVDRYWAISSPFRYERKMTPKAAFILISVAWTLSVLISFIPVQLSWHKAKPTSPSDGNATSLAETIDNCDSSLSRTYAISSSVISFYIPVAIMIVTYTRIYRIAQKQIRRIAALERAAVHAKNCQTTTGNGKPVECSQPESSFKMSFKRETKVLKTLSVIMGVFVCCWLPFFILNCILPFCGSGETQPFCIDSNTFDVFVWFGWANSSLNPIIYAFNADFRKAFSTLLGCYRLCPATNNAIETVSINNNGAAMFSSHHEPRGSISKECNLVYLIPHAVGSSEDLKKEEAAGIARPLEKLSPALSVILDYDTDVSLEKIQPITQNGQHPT
# Method in brief: (§1)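 Tetracycline-induced HEK293 T-REx cells force-coupled to calcium signalling were incubated overnight at 30 C and dye-loaded at room temperature. Calcium flux over 180 s after compound addition flagged agonists; a further 180 s read after EC20 dopamine flagged potentiators.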
# [21] = biological target: D(1A) dopamine receptor (Homo sapiens) (UniProt P21728); assay: HTS Assay for Allosteric Agonists of the Human D1 Dopamine Receptor: Primary Screen for Potentiators (AID 488982)
# Method in brief: as §1
structure (smiles),measurement,setting,value
Nc1c(S(=O)(=O)O)cc(Nc2ccc(Nc3nc(Cl)nc(Nc4ccc(S(=O)(=O)O)cc4)n3)c(S(=O)(=O)O)c2)c2c1C(=O)c1ccccc1C2=O,Potency,[1],inactive
same,Potency,[2],inactive
same,Potency,[3],1000 nM (active)
same,Potency,[4],6310 nM (active)
same,outcome,[5],inactive
same,outcome,[6],inactive
same,Potency,[7],inactive
same,Potency,[8],inactive
same,Potency,[9],inactive
same,Potency,[10],5320 nM (active)
same,outcome,[11],inactive
same,Potency,[12],2390 nM (active)
same,outcome,[13],inactive
same,Potency,[14],947 nM (active)
same,Potency,[15],1.58 µM (active) and 844 nM (active)
same,Potency,[16],1260 nM (active)
same,outcome,[17],inactive
same,outcome,[18],inactive
same,outcome,[19],inactive
same,outcome,[20],inactive
same,outcome,[21],inactive
